# High-throughput results as filed in PubChem BioAssay.
# HT1080 IDH1KD tx: qHTS for induction of synthetic lethality in tumor cells producing 2HG: qHTS for the HT-1080-IDH1KD cell line; Potency, µM (series often up to 46.1 µM), without a hit: top-dose activity, negative = toxicity, actives largely listed as cytotoxic; hit rate 2% among 360,000; HT-1080 IDH1 knockdown viability, ATP luminescence, 48 h;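 also: potency is read from the fitted curve at half-maximal effect; 0% = DMSO wells and -100% = cell-free medium wells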
#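 Luminescent ATP read-out (CellTiter-Glo, 10 min at room temperature) after 48 h compound exposure at 37 °C gave viability of IDH1-knockdown HT-1080 cells. Activity was normalised to DMSO and cell-free wells, then fitted as concentration-response curves.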
# TGFb SMAD3 inh: qHTS for Inhibitors of TGF-b | Potency, µM (titrated, usually from 46.1 µM), for the others: top-dose activity, negative = inhibition, hits mostly inhibitors | hit rate 1.2% among 410,000 | AID 588855, 2011 | HepG2 CAGA-GFP TGF-b/SMAD3 reporter, GFP fluorescence, 18 h; TGF-beta stimulated, 500 pg/mL final; also: potency is read from the fitted curve at half-maximal effect; % is scaled to controls: 0 for no effect and ±100 for the full control effect; nearly all actives have a fitted effect of over 65% in size
#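 Inhibition of TGF-beta-driven CAGA-GFP reporter expression in HEPG2 cells is measured by cellular GFP fluorescence after 18 h stimulation with 500 pg/mL recombinant TGF-beta in 1% FBS medium at 37 degrees C.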
# IL1B secr inh: qHTS for Inhibitors of Inflammasome Signaling: IL-1-beta AlphaLISA Primary Screen | THP-1 LPS/ATP IL-1B secretion, AlphaLISA, 16 h; active compounds read low | activity change, % at 57.5 µM | hit rate 4.7% among 360,000 | AID 743279, 2014; in the data active = activity change below about -50%; inconclusive = mostly about -30% to -49%; also: % is scaled to controls: 0 for no effect and ±100 for the full control effect
#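 Secreted IL-1B measured by AlphaLISA bead assay after 16 h compound exposure of THP-1 cells; compounds (final up to 57.5 uM) added 1 h before LPS (250 ng/mL) and ATP (1.25 mM) stimulation; lower signal means less secretion.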
# HT1080NT lethal: qHTS for induction of synthetic lethality in tumor cells producing 2HG: qHTS for the HT-1080-NT fibrosarcoma cell line. HT-1080-NT fibrosarcoma viability, CellTiter-Glo ATP luminescence, 48 h. Potency, µM (series often up to 46.1 µM), for the others: at the highest dose activity, negative = less viability, hits mostly cytotoxic. hit rate 1.6% among 360,000;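 also: NT is the 2HG producing partner of a matched IDH1 knockdown line; potency is read from the fitted curve at half-maximal effect; 0% = DMSO-treated cells and -100% = media-only wells without cells; nearly all actives have a fitted effect of over 55% in size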
#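 Viability of the 2HG-overproducing fibrosarcoma line after 48 hours of compound exposure at 37 degrees C was determined by luminescence with CellTiter-Glo, and concentration-effect curves were then fitted and categorized.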
# HepG2 tox: qHTS for Inhibitors of TGF-b: Cytotox Counterscreen. HepG2 CAGA-GFP viability, ATP luminescence, 18 h. Potency, µM (top dose mostly 46.1 µM), inactives show top-dose activity change, negative = cytotoxicity, hits mostly cytotoxic. hit rate 0.76% among 410,000. AID 588856, 2011; also: potency is read from the fitted curve at half-maximal effect
#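 CellTiter-Glo luminescence gave cytotoxicity after 18 hours at 37 degrees C. The cells were HepG2 CAGA-GFP in 1% FBS DMEM, stimulated with 500 pg/mL TGF-beta after compound addition. %Activity was normalised to no-cell wells (complete cell-killing) and DMSO (no toxicity), and curves were fitted and classified.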
# Giardia killer: Small Molecules that selectively kill Giardia lamblia: qHTS; Giardia lamblia trophozoite viability; activity change, % at 7.66 µM, hits read low; hit rate 0.15% among 340,000; AID 540267, 2011; in the data active = activity change below about -80%; inconclusive = between about -30% and that limit;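 also: parasites exposed to compound for two days anaerobically before the ATP read; % is scaled to controls: 0 for no effect and ±100 for the full control effect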
#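 Compounds were tested on trophozoites seeded at 100 cells/well and held 48 hrs at 37 deg C anaerobically. An ATP-based luminescent kit measured the remaining live cells.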
# Starred values were filed as active, the others as inactive; i = inactive; ? = inconclusive; nt = no result shown; [ ] = another dose, or the depositor's remark. The list is not random: actives were taken first. Their share in the collection is about 6.5%. Unless noted, calls follow the shape of the dose curve; as a rule, active = well fitted curve in the direction sought with a large enough effect; inconclusive = small, poorly fitted or top-dose-only effect, or another doubt; inactive = no such curve, though single readings can be large; an effect the other way counts as inactive or inconclusive.
SMILES,HT1080 IDH1KD tx,TGFb SMAD3 inh,IL1B secr inh,HT1080NT lethal,HepG2 tox,Giardia killer
COCCN(C(=O)CCC(=O)Nc1ccccn1)C(C(=O)NC(C)(C)C)c1ccc(OC)cc1 (stereo not given),2%,13%,19,6%,7%,0
O=C(Nc1ccccc1)Nc1ccc(C(=O)N2CCCC2)cc1,12µM*,26%,?,?,-62%,?
COc1ccccc1CNC(=O)c1c(N)n(CCCN2CCOCC2)c2nc3ccccc3nc12,-3%,?,?,7%,-110%,21
C/C(=N\NC(=O)c1ccc(Br)cc1)C1C(=O)c2ccccc2C1=O,1µM*,?,5,2.2µM*,-79%,7
O=S(=O)(NCC(c1cccnc1)N1CCN(c2ccc(F)cc2)CC1)c1ccc(F)cc1 (stereo not given),-1%,-8%,3,-2%,-8%,-11
COc1ccc(C(=O)/C(=C/O)N=Nc2ccc(F)cc2)cc1,?,?,-99*,?,-38%,5
O=C(Cn1nc(-c2ccccc2)c2c(c1=O)CCCC2)Nc1ccc(F)c(Cl)c1,nt,-5%,nt,nt,-3%,nt
C[C@@H](C(=O)NCc1ccccc1)[C@@H]1C[C@@]1(C)[C@@H](NC(=O)OCc1ccccc1)c1ccccc1,-6%,0%,-57*,0%,2%,17
CCNC(=O)NC(=O)C(C)OC(=O)c1cccnc1SC (stereo not given),17%,-2%,16,15%,17%,14
CCOC(=O)c1c(C)[nH]c(C(=O)OCC(=O)N2c3ccccc3CC2C)c1C (stereo not given),-23%,-4%,?,-23%,-23%,16
CC(C)OC(=O)c1c(N)n(CCCN2CCOCC2)c2nc3ccccc3nc12,-15%,13%,-11,-12%,-16%,-6
COC1OC(c2ccccc2)=C(c2ccc(C(N)=O)cc2)c2ccc(F)cc21 (stereo not given),-24%,nt,5,-22%,nt,nt
CN(C)S(=O)(=O)c1ccc(C(=O)OCC(=O)NC(=O)NC2CCCC2)cc1,0%,3%,3,8%,-6%,6
COc1ccccc1-c1sc2ccccc2c1-c1ccc(O)cc1,-12%,11µM*,7,-4%,-37%,19
Cc1cc(NC(=O)CSc2nc(C(C)(C)C)nc3ccccc23)no1,1%,?,0,0%,-60%,2
CC1CC(C)CN(C(=O)COC(=O)c2cc(S(=O)(=O)N3CCOCC3)ccc2F)C1 (stereo not given),-1%,0%,-88*,1%,-2%,-9
C[n+]1cccc(C(=O)NNC(=O)C23CC4CC(CC(C4)C2)C3)c1,18%,-2%,-1,18%,30%,19
CCN(CC)CCNC(=O)c1cc(Nc2ccc(OC)c(OC)c2)nc2ccccc12,?,0%,-58*,-22%,-16%,6
Cc1ccc(Sc2ncccc2[N+](=O)[O-])cc1,6%,0%,-2,4%,-2%,13
CC(C)C(N)c1csc(NC(=O)Nc2ccc(OC(F)(F)F)cc2)n1 (stereo not given),21µM*,20µM*,-70*,8.2µM*,20µM*,nt
Cc1c(C(=O)N2CCCCCC2)oc2ccccc12,?,-26%,0,-3%,-14%,-9
Nc1ccccc1Oc1ccc2ccccc2c1,-9%,16µM*,-3,2%,-35%,47
COc1ccc(OC)c(-c2csc(NC(=O)Cc3ccccc3F)n2)c1,-10%,?,-62*,-25%,-27%,-10
C=CCOc1ccccc1CNCCc1ccc(S(N)(=O)=O)cc1,-6%,18%,-12,3%,-7%,1
CC(=O)C1=C(c2ccc(Br)cc2)C(=O)c2ccccc2C1=O,13µM*,?,-97*,13µM*,-99%,14
SMILES,HT1080 IDH1KD tx,TGFb SMAD3 inh,IL1B secr inh,HT1080NT lethal,HepG2 tox,Giardia killer
CC(O)(c1ccc(F)c(F)c1)c1nc(-c2cccc3cccnc23)cs1 (stereo not given),-18%,-5%,7,?,-16%,nt
CCCCn1c(Oc2ccc(C(=O)OC)cc2)nc2c1c(=O)n(C)c(=O)n2C,5%,-7%,-73*,-11%,-36%,2
Cn1nc(C(F)(F)F)c2cc(NC(=O)OCc3ccc(C(C)(C)C)cc3)sc21,-8%,-2%,-87*,1%,-26%,-1
O=C(c1ccc(S(=O)(=O)Cc2ccccc2Cl)c([N+](=O)[O-])c1)N1CCN(c2ccccn2)CC1,?,?,-103*,?,-17%,-1
CC(=O)N(/C=C1\SC(=S)N(c2ccccc2)C1=O)c1ccccc1,-1%,-11%,-12,-4%,-25%,14
Cc1cc(Nc2ccc3c(c2)OCCO3)c2ccccc2n1,-17%,?,-16,0%,-24%,3
CC(NC(=S)Nc1cccc(C(F)(F)F)c1)C(C)(C)C (stereo not given),?,?,-81*,?,-37%,-9
C[C@H]1CN([C@@H](C)CO)C(=O)Cc2cc(NC(=O)CCC(F)(F)F)ccc2O[C@H]1CN(C)Cc1ccc(C(F)(F)F)cc1,?,?,-69*,?,-21%,6
CN1CCN(C(=O)c2cc3ccccc3cc2O)CC1,-2%,13%,-8,-6%,12%,?
COc1ccccc1/C=C/C(=O)Nc1cccnc1Cl,8%,-26%,-55*,4%,-54%,7
CC(C)CNC(=O)CSc1nc2nn(-c3ccccc3)c(=O)c-2c2n1CCCCC2,-3%,1%,-53*,-3%,-2%,9
CC1CN(C(=O)N2CCC(C(=O)NCCCc3ccccc3)CC2)c2cc(Cl)ccc2O1 (stereo not given),nt,14µM*,nt,nt,-21%,nt
COc1cccc(-c2cnc3c(NC(C)=O)cc(-c4ccc(C(=O)NC5CC5)cc4)cn23)c1,21µM*,1%,?,18µM*,-36%,nt
O=C(NCC1CCCO1)C(=O)NCC(c1ccco1)N1CCN(c2ccccc2)CC1 (stereo not given),-17%,-4%,3,0%,6%,6
CCCCCCCCCCOC(=O)Cn1c(COc2ccccc2OC)[n+](C)c2ccccc21,21µM*,?,-91*,15µM*,-100%,8
